Measured values from the supplement of paper PMC11732987, “Enantioselective OTUD7B fragment discovery through chemoproteomics screening and high-throughput optimisation” (Communications Chemistry, 2025).

Columns and labels:
Experiment in all cases: log2 ratio of Biotin-Ahx-Ub-VS probe labelling (fragment/DMSO); higher = less target engagement (more negative = stronger competition), active = hit call of the paper (q ≤ 0.05, log2 ratio ≤ -1)
Conditions in all cases: compound concentration: 200 uM; treatment time: 3 h
USP34 = USP34 (UniProt Q70CQ2)
Chain of USP34 (Q70CQ2 whole entry, the tested form may be a part): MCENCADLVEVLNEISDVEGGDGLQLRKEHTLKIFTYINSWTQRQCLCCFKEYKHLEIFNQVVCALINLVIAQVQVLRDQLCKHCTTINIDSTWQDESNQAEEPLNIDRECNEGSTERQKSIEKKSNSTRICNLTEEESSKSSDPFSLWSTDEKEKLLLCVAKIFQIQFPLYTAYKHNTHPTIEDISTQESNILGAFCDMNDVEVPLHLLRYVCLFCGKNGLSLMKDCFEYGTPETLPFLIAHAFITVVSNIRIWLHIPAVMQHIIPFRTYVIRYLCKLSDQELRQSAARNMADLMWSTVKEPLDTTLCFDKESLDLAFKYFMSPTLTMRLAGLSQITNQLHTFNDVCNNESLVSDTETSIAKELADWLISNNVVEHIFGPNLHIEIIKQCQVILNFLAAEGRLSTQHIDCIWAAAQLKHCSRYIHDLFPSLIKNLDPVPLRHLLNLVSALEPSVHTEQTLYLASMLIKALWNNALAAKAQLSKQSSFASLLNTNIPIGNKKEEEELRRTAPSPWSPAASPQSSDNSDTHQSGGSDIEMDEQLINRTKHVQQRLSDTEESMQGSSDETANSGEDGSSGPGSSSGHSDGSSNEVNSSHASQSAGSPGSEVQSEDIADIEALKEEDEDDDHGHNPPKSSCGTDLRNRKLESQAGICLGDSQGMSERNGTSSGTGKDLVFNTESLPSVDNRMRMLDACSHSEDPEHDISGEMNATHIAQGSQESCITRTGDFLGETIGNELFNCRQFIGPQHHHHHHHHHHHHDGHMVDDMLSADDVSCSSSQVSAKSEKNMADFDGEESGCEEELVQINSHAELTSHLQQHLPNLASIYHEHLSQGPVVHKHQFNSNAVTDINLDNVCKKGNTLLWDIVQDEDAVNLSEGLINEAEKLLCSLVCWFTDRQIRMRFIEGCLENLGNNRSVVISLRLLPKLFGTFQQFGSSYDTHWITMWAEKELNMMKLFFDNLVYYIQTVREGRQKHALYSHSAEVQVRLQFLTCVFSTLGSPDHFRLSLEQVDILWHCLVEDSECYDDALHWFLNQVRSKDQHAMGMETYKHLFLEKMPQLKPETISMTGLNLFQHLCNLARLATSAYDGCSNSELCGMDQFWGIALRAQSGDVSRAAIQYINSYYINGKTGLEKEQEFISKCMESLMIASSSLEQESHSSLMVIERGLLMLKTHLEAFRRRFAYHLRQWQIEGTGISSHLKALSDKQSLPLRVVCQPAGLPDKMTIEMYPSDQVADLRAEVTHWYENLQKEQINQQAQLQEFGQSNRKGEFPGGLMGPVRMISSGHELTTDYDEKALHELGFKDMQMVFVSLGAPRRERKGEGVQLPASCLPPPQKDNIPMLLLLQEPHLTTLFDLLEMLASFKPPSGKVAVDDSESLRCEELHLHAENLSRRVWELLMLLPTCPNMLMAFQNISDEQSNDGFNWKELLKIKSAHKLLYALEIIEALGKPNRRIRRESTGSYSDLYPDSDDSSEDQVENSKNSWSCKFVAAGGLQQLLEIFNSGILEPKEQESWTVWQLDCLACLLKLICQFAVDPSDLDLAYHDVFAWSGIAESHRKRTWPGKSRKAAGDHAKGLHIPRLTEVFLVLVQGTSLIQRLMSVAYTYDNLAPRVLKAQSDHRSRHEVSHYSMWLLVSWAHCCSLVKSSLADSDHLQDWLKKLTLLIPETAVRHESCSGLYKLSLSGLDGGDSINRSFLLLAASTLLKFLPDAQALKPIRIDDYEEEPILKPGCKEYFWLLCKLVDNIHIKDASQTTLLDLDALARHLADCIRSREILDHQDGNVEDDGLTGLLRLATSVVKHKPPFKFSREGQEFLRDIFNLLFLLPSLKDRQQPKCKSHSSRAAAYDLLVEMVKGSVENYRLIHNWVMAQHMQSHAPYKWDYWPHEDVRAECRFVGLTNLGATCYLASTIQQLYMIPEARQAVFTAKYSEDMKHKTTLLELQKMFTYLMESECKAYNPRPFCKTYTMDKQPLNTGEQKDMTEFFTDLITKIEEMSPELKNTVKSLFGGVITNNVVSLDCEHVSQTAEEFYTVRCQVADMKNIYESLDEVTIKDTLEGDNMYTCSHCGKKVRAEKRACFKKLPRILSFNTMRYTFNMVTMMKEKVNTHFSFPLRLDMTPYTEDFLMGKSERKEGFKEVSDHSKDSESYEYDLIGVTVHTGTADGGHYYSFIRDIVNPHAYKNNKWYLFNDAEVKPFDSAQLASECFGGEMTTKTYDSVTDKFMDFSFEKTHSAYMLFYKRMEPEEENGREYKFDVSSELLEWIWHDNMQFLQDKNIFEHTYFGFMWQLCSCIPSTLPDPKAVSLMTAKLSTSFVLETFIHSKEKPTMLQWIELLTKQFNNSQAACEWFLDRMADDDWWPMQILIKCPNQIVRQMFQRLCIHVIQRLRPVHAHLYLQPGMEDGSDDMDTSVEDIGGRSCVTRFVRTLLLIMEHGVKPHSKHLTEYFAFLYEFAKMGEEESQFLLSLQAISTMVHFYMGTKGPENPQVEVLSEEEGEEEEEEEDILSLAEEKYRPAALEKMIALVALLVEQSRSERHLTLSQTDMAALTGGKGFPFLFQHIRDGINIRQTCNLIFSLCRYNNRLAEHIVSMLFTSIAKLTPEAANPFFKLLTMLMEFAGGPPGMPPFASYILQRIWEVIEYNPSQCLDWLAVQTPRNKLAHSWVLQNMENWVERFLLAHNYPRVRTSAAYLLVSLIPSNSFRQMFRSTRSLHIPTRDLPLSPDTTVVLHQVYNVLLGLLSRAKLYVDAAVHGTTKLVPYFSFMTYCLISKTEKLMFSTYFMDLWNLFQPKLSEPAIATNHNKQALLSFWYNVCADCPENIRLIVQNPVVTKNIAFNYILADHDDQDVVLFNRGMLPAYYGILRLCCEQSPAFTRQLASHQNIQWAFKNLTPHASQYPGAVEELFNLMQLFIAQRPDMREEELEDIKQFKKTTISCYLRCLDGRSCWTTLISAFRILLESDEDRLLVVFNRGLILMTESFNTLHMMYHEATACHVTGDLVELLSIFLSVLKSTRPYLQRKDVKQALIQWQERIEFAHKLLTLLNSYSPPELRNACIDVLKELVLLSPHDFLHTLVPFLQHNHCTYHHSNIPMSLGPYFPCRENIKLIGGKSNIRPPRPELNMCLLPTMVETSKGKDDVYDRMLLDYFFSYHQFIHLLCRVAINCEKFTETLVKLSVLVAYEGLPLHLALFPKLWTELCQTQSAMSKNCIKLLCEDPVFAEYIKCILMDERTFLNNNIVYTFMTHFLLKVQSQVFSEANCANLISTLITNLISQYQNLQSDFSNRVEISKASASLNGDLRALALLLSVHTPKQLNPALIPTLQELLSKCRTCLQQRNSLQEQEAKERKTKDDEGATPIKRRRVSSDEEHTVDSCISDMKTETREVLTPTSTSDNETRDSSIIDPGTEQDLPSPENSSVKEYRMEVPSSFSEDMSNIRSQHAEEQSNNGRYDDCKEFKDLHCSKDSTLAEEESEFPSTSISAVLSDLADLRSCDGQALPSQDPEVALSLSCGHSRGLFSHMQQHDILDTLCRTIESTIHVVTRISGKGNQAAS
Outline: (§1)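 Each value is an average log2 ratio of fragment to vehicle, tested by unpaired t-test. The underlying Spectronaut label-free quantities were global-median-normalised, and only proteins with ≥2 unique peptides were included. Triplicate HEK293T lysate samples (495 µg) were exposed to fragment at 200 µM or vehicle for 3 h, then to Biotin-Ahx-Ub-VS at 0.5 µM final for 1 h, before NeutrAvidin enrichment of labelled DUBs, LysC and trypsin digestion, and diaPASEF LC-MS/MS.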

USP36 = target: T1, USP36 (UniProt Q9P275)
T1 sequence (whole entry): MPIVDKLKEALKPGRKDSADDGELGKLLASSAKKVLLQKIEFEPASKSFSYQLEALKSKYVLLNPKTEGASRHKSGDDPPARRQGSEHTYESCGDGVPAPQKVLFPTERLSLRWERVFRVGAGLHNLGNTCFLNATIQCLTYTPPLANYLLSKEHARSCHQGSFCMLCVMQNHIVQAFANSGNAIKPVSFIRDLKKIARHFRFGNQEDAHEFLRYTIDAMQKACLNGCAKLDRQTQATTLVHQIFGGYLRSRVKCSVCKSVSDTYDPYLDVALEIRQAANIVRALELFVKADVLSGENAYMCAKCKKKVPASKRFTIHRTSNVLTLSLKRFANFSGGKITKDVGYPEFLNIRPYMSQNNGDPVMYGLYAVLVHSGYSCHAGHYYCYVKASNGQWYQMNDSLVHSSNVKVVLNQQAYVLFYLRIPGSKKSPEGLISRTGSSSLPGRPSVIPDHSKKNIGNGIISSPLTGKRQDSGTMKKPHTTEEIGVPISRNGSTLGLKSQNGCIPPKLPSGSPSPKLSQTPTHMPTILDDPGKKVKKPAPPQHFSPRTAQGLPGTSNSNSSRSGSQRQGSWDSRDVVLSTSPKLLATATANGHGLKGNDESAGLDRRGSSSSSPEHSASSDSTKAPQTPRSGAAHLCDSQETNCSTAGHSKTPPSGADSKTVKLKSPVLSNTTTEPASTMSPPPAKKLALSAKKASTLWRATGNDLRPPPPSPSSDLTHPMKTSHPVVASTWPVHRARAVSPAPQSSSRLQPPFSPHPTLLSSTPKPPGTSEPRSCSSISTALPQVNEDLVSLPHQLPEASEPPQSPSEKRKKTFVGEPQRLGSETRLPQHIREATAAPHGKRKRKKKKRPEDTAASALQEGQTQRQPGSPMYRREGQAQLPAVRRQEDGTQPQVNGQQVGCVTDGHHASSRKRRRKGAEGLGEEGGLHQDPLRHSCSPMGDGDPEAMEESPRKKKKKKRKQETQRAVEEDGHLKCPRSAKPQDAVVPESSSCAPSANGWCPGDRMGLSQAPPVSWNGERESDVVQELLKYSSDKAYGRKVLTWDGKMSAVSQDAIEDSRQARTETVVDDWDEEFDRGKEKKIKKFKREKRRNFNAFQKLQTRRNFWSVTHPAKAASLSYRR
Outline: as §1

USP38 = target: T2, USP38 (UniProt Q8NB14)
T2 sequence (whole entry): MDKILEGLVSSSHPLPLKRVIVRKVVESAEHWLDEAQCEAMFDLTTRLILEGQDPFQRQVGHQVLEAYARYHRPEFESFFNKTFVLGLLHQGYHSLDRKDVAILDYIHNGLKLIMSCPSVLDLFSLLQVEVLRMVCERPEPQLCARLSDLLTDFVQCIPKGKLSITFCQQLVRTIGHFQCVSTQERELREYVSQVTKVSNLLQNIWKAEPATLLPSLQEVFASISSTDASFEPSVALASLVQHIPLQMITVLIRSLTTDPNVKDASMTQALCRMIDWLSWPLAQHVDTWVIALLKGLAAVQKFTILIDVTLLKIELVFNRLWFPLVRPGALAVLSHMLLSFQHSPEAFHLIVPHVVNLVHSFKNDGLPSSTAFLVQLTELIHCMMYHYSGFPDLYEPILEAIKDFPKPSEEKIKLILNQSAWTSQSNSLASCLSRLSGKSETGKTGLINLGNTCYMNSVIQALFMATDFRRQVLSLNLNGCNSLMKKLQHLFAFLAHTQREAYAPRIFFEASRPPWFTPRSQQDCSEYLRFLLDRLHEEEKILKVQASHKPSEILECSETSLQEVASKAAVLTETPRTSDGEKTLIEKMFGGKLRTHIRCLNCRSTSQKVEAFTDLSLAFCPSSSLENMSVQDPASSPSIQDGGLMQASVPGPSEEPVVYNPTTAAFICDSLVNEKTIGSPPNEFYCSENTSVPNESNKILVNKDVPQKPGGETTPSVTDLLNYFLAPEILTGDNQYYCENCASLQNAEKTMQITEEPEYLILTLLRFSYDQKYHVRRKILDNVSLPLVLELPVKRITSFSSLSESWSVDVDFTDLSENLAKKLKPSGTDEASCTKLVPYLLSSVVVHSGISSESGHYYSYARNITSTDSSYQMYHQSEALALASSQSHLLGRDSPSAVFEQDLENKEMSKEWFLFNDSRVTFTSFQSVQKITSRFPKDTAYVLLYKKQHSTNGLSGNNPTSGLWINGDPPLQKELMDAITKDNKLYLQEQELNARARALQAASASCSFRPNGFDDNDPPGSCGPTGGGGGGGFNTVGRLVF
Outline: as §1

USP39 = target: T3, USP39 (UniProt Q53GS9)
T3 sequence (whole entry): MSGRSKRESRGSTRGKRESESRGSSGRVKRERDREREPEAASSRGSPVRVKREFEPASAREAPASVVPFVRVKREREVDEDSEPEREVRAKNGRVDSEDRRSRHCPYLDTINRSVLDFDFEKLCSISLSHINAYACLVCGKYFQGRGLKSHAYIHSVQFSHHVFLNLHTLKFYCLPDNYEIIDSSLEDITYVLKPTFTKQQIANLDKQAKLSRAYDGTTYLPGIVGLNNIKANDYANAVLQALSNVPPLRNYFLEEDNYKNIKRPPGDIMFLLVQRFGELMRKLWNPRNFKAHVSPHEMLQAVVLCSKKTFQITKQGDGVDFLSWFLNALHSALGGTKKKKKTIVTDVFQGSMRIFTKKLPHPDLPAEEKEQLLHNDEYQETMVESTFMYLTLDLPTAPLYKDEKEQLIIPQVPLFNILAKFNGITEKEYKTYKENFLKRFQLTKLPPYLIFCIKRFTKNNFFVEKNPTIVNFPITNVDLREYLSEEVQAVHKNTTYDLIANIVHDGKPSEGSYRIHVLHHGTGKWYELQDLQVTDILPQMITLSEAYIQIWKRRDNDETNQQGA
Outline: as §1

USP4 = target: T4, USP4 (UniProt Q13107)
T4 sequence (whole entry): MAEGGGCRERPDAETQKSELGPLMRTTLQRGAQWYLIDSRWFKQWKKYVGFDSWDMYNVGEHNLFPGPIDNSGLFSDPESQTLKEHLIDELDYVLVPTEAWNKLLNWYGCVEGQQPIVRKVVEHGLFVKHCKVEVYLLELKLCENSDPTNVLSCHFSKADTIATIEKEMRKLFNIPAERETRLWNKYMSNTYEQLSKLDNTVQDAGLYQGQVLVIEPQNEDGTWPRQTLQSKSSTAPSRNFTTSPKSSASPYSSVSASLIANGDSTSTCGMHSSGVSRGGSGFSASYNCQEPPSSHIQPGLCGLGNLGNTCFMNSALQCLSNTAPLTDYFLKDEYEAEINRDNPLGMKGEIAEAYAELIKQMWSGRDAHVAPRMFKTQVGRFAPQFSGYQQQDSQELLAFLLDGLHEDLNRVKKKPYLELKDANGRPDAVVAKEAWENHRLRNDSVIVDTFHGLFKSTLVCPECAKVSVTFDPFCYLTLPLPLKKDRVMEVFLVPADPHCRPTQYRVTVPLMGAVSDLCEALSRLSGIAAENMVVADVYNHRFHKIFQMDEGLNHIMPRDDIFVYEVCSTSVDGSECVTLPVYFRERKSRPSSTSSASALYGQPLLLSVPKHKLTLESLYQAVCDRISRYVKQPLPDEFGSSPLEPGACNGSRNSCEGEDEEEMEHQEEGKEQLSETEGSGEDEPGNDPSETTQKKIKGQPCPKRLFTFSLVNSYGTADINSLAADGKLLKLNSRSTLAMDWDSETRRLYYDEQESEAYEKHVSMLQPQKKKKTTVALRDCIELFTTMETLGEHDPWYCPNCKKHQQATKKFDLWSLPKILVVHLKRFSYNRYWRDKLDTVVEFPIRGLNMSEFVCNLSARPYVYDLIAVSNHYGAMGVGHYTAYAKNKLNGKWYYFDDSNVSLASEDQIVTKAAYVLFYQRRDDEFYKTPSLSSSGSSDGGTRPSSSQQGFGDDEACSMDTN
Outline: as §1

Measured: log2 ratio of Biotin-Ahx-Ub-VS probe labelling

O=C(CCl)N1CCCC2CCCCC21 (stereo not given)
inactive: USP34 -0.14 | USP36 -0.176 | USP38 -0.0442 | USP39 -0.107 | USP4 -0.14
